# Results as given in PMC6602471.
# The full ranking holds about 1,300 sequences; the median of “log fluorescence intensity” is about 8.9, and the highest 2% start at about 13. The full list was thinned out, with the highest values kept by preference.
# Target: T1, ELK1 (Homo sapiens, UniProt P19419 1-428)
# T1 sequence: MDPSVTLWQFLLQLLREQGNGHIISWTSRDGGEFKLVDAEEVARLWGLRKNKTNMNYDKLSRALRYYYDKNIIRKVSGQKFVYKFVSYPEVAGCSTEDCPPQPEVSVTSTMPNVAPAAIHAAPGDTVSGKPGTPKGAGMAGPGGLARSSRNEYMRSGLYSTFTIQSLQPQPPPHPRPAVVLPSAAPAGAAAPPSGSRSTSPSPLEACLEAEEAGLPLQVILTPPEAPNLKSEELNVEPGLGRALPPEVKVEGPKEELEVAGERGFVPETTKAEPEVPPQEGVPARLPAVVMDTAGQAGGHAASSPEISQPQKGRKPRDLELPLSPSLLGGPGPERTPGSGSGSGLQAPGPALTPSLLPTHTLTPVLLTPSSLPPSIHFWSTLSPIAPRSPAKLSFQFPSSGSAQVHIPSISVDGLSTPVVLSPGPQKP
# Test: custom PBM; custom protein-binding microarray; buffer, salt, pH and temperature not stated; high values mean tight binding
# Details: dsDNA, one strand shown
row,Sequence,binding signal
1,CGGAAGTGTCGTAAACGTCGGATATCCGGTCCTTCTGTCTTGATTCGCTTGACGCTGCTG,12.6 log fluorescence intensity
2,GGAAAAAGGCCCGGGGTAACACCGGAAGTGGGCTTAGTCTTGATTCGCTTGACGCTGCTG,11.8 log fluorescence intensity
3,GTGTATAGGATCCCATCCAACACACGTGATAAAATGGTCTTGATTCGCTTGACGCTGCTG,8.94 log fluorescence intensity
4,GTAAAAAGGCCCAGGGTAACACCGGAAGTGGGCTTAGTCTTGATTCGCTTGACGCTGCTG,10.9 log fluorescence intensity
5,TAAAGGGAAGACGGTTGTGGTAGTTCCGGGTACTAAGTCTTGATTCGCTTGACGCTGCTG,11.3 log fluorescence intensity
6,CGGAAGTGTCGGAAACGTCGGATATCCGGTTCTTCTGTCTTGATTCGCTTGACGCTGCTG,13.5 log fluorescence intensity
7,TCCGGTTACCAGCTCCACCCACTTCAGGCCTTGTAGGTCTTGATTCGCTTGACGCTGCTG,8.91 log fluorescence intensity
8,CTGGGACTTGGCCCAACTCTGCCACGTGGGTCGTTTGTCTTGATTCGCTTGACGCTGCTG,8.95 log fluorescence intensity
9,CGGAAGTGTCGTAAACTTCGGATATCCGGTTCTTCTGTCTTGATTCGCTTGACGCTGCTG,12.3 log fluorescence intensity
10,ATGGGACTTGACCCAACTCTGCCACGTGGGTCGTTTGTCTTGATTCGCTTGACGCTGCTG,8.96 log fluorescence intensity
11,TACTAACTTATATATGCGAATGCACATGAATAGACCGTCTTGATTCGCTTGACGCTGCTG,8.93 log fluorescence intensity
12,CGGAAGTGTGGTAAACGTCGGATATCCGGTTCTTCTGTCTTGATTCGCTTGACGCTGCTG,12 log fluorescence intensity
13,CAGCATAGGACTTCTTCCCTGAAGCAATTGATACCCGTCTTGATTCGCTTGACGCTGCTG,8.91 log fluorescence intensity
14,CTGGGACTTGACCCAACTCTGCCGCGTGGGTCGTTTGTCTTGATTCGCTTGACGCTGCTG,8.91 log fluorescence intensity
15,CAGCAGAGGACTTCTTCCCTGAAGCAATTGATAACCGTCTTGATTCGCTTGACGCTGCTG,8.97 log fluorescence intensity
16,GATTAATTTCTGCCCTTATTCGCACGTGCCCTAACAGTCTTGATTCGCTTGACGCTGCTG,8.97 log fluorescence intensity
17,TAAAGGGAAGACGGTCGTGGTAGTTCCGGGTATTAAGTCTTGATTCGCTTGACGCTGCTG,11.3 log fluorescence intensity
18,CTGGGACTTGATCCAACTCTGCCACGTGGGTCGTTTGTCTTGATTCGCTTGACGCTGCTG,8.95 log fluorescence intensity
19,CGGAAGTGTCGTAAACGTCGGATATGCGGTTCTTCTGTCTTGATTCGCTTGACGCTGCTG,9.16 log fluorescence intensity

row,Sequence,binding signal
1,GTGTATAGGATCCCATTCAACACACGTGTTAAAATGGTCTTGATTCGCTTGACGCTGCTG,8.9 log fluorescence intensity
2,GATTTATTTCTGCCCTTATTCGCACGTGCCATAACAGTCTTGATTCGCTTGACGCTGCTG,8.91 log fluorescence intensity
3,CAGCATAGGACTTCTTCCCTGAAGCAATAGATAACCGTCTTGATTCGCTTGACGCTGCTG,8.97 log fluorescence intensity
4,GTGTATAGGATCCCATCCAACACACGTATTAAAATGGTCTTGATTCGCTTGACGCTGCTG,9.05 log fluorescence intensity
5,GGAAAAAGGCCCTGGGTAACACCGGAAGTGGGCTTAGTCTTGATTCGCTTGACGCTGCTG,11.1 log fluorescence intensity
6,CGGAAGTGTCGTAAATGTCGGATATCCGGTTCTTCTGTCTTGATTCGCTTGACGCTGCTG,12.7 log fluorescence intensity
7,CGGAAGTGTCGTAAACGCCGGATATCCGGTTCTTCTGTCTTGATTCGCTTGACGCTGCTG,13.3 log fluorescence intensity
8,CACAATTTTTACAGTAATGTAGCACGCGGAACTCCTGTCTTGATTCGCTTGACGCTGCTG,8.97 log fluorescence intensity
9,CGGAAGTGTCGTAAACGTCGCATATCCGGTTCTTCTGTCTTGATTCGCTTGACGCTGCTG,11.6 log fluorescence intensity
10,TACTGACTTATATATCCGAATGCACATGAATAGACCGTCTTGATTCGCTTGACGCTGCTG,9.23 log fluorescence intensity
11,CGGAAGTGTCGTTAACGTCGGATATCCGGTTCTTCTGTCTTGATTCGCTTGACGCTGCTG,12.6 log fluorescence intensity
12,CGGAAGTGTCGTAAACGTCGGATATCCGGTTCTTCGGTCTTGATTCGCTTGACGCTGCTG,12.4 log fluorescence intensity
13,GATTAATTTCTTCCCTTATTCGCACGTGCCATAACAGTCTTGATTCGCTTGACGCTGCTG,9.19 log fluorescence intensity
14,GATTAATTTCCGCCCTTATTCGCACGTGCCATAACAGTCTTGATTCGCTTGACGCTGCTG,12.5 log fluorescence intensity
15,CTGGGACTTGACCCAACTCTGCCACGTGGGTCGTATGTCTTGATTCGCTTGACGCTGCTG,8.98 log fluorescence intensity
16,TAAAGGGAAGATGGTTGTGGTAGTTCCGGGTATTAAGTCTTGATTCGCTTGACGCTGCTG,10.9 log fluorescence intensity
17,CGGAAGTGTCCTAAACGTCGGATATCCGGTTCTTCTGTCTTGATTCGCTTGACGCTGCTG,12.4 log fluorescence intensity
18,TCCGGCTATCAGCTCCACCCACTTCAGGCCTTGTAGGTCTTGATTCGCTTGACGCTGCTG,9.1 log fluorescence intensity
19,CGGAAGTGTCGTAAACATCGGATATCCGGTTCTTCTGTCTTGATTCGCTTGACGCTGCTG,12.6 log fluorescence intensity

row,Sequence,binding signal
1,CGGAAGTGTCGTAGACGTCGGATATCCGGTTCTTCTGTCTTGATTCGCTTGACGCTGCTG,12.3 log fluorescence intensity
2,GGAATAAGGCCCAGGGTAACACCGGAAGTGGGCTTAGTCTTGATTCGCTTGACGCTGCTG,10.9 log fluorescence intensity
3,CGGAAGTGTCGTATACGTCGGATATCCGGTTCTTCTGTCTTGATTCGCTTGACGCTGCTG,12.5 log fluorescence intensity
4,TCCGGCTACCAGCTCCACCCACTTCATGCCTTGTAGGTCTTGATTCGCTTGACGCTGCTG,8.92 log fluorescence intensity
5,CACAATTTTTACAGTAATGTAGCATGCGTAACTCCTGTCTTGATTCGCTTGACGCTGCTG,8.94 log fluorescence intensity
6,GGAAAAAGGCCCAGGGTAACACCGCAAGTGGGCTTAGTCTTGATTCGCTTGACGCTGCTG,8.91 log fluorescence intensity
7,TACTGACTTATATATGCGAATGCACATGAATAGAACGTCTTGATTCGCTTGACGCTGCTG,8.92 log fluorescence intensity
8,CGGAAGTGTCGTAAACGTCGGATATACGGTTCTTCTGTCTTGATTCGCTTGACGCTGCTG,9.29 log fluorescence intensity
9,CACAATTTGTACAGTAATGTAGCACGCGTAACTCCTGTCTTGATTCGCTTGACGCTGCTG,8.91 log fluorescence intensity
10,GTGTATAGGATCCCATCCAACACACGTGTTCAAATGGTCTTGATTCGCTTGACGCTGCTG,8.97 log fluorescence intensity
11,CGGAAGTGTCGTAAACGGCGGATATCCGGTTCTTCTGTCTTGATTCGCTTGACGCTGCTG,12.6 log fluorescence intensity
12,TCCGGCTACCAGCTCCACCCAATTCAGGCCTTGTAGGTCTTGATTCGCTTGACGCTGCTG,8.93 log fluorescence intensity
13,TGTCGGGCAAGGGAATGTAGATCACGTGAATGAAAAGTCTTGATTCGCTTGACGCTGCTG,9.09 log fluorescence intensity
14,GGAAAAAGGCCCCGGGTAACACCGGAAGTGGGCTTAGTCTTGATTCGCTTGACGCTGCTG,12.6 log fluorescence intensity
15,CACAATTTTAACAGTAATGTAGCACGCGTAACTCCTGTCTTGATTCGCTTGACGCTGCTG,8.9 log fluorescence intensity
16,CGGTAGTGTCGTAAACGTCGGATATCCGGTTCTTCTGTCTTGATTCGCTTGACGCTGCTG,12.5 log fluorescence intensity
17,GTGTATAGGATCCCATCCAACACACGGGTTAAAATGGTCTTGATTCGCTTGACGCTGCTG,8.95 log fluorescence intensity
18,TCCGGCTACCAGCTCCACCCACTTCAGTCCTTGTAGGTCTTGATTCGCTTGACGCTGCTG,9.06 log fluorescence intensity
